This note sets out measurements from PubChem BioAssay (Tox21).

Unmarked numbers belong to inactive results. Inconclusive results are not listed. Activity calls are given as the source filed them. Calls come from the whole dose curve; as a rule, active = well fitted curve in the direction sought with a large enough effect in the repeat runs; inconclusive = weak or mixed curves; inactive = no such curve, though single readings can be large; an effect the other way counts as inactive or inconclusive.

Experiment [1] can be described thus: qHTS RealTime-Glo MT Cell Viability Assay in HEK293 cells - 16 hour (AID 1224872). For activity change, negative = cytotoxicity: top concentration of the series differs between compounds. Note: nearly all actives have a fitted effect of over 50% in size. Note: potency is the fitted concentration of half-maximal effect. The procedure, abridged:
(§1)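 Homogeneous bioluminescent viability format in HEK293 cells (600 cells/well). Following 5 h at 37 C/5% CO2, 23 nL compound was pintooled; the signal was measured repeatedly during 40 h incubation.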
Background: qHTS replaces the single test concentration by a dilution series.

The nature of experiment [2]: qHTS RealTime-Glo MT Cell Viability Assay in HepG2 cells - 8 hour (AID 1224873). Note: nearly all actives have a fitted effect of over 55% in size. Note: potency is the fitted concentration of half-maximal effect. The procedure, abridged:
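HepG2 cells mixed with RealTime-Glo MT reagents (NanoLuc plus cell-permeant prosubstrate) were seeded at 600 cells/well, incubated 5 h at 37 C/5% CO2, then pinned with compounds in DMSO; nonlytic luminescence tracked viability during 40 h treatment.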

Experiment [3] in a line: qHTS RealTime-Glo MT Cell Viability Assay in HEK293 cells - 40 hour (AID 1224874). Note: nearly all actives have a fitted effect of over 50% in size. Note: potency is the fitted concentration of half-maximal effect. To be noted: RealTime-Glo luminescence; max response: active compounds read low. Summed up: (§2)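 Luminescence, which tracks viable cell number through reduction of the prosubstrate to a NanoLuc substrate, was read over continuous 37 C culture. Cells (600/well) were premixed with reagent and rested 5 h before 23 nL of compound in DMSO was pinned.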

The nature of experiment [4]: A CellTox Green Cytotoxicity Assay to monitor cytotoxicity in HEK293 cells - 24 hour (AID 1224875). Note: series mostly up to about 77 µM; nearly all actives have a fitted effect of over 45% in size. The procedure, abridged:
(§3)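 Fluorescence from a DNA-binding dye excluded by viable cells was measured repeatedly in the same HEK293 wells (600 cells/well) during continuous compound exposure at 37 C. Each assay gives one read point: 0, 8, 16, 24, 32 or 40 h.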

Experiment [5] is described as follows: qHTS RealTime-Glo MT Cell Viability Assay in HepG2 cells - 32 hour (AID 1224877). Note: nearly all actives have a fitted effect of over 55% in size. Note: potency is the fitted concentration of half-maximal effect. The procedure, abridged:
(§4)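 Cell number in HepG2 cultures estimated from NanoLuc luminescence generated by metabolic reduction of a prosubstrate by living cells. The homogeneous, nonlytic format allowed repeated reads at 0, 8, 16, 24, 32 and 40 h of compound exposure.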

A short description of experiment [6]: A CellTox Green Cytotoxicity Assay to monitor cytotoxicity in HepG2 cells - 24 hour (AID 1224878). Note: nearly all actives have a fitted effect of over 45% in size. Note: potency is the fitted concentration of half-maximal effect. Summed up: (§5)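 Real-time cytotoxicity: fluorescence of a cell-impermeant cyanine dye binding DNA of dead HepG2 cells, measured repeatedly (0–40 h) during compound exposure at 37 C. Cells seeded 600/well with reagent, dosed after 5 h.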
Experiment [7] is described as follows: A CellTox Green Cytotoxicity Assay to monitor cytotoxicity in HepG2 cells - 40 hour (AID 1224879). Note: nearly all actives have a fitted effect of over 40% in size. Note: potency is the fitted concentration of half-maximal effect. Summed up: as §5
Experiment [8] can be described thus: qHTS RealTime-Glo MT Cell Viability Assay in HEK293 cells - 0 hour (AID 1224880). Note: top concentration of the series differs between compounds; nearly all actives have a fitted effect of over 45% in size. Summed up: as §2
Experiment [9] can be described thus: A CellTox Green Cytotoxicity Assay to monitor cytotoxicity in HEK293 cells - 32 hour (AID 1224881). Note: nearly all actives have a fitted effect of over 40% in size. Note: potency is the fitted concentration of half-maximal effect. Summed up:
as §3

Experiment [10] is described as follows: A CellTox Green Cytotoxicity Assay to monitor cytotoxicity in HepG2 cells - 0 hour (AID 1224882). Note: nearly all actives have a fitted effect of over 35% in size. Summed up: as §5
A short description of experiment [11]: A CellTox Green Cytotoxicity Assay to monitor cytotoxicity in HepG2 cells - 32 hour (AID 1224883). Note: nearly all actives have a fitted effect of over 50% in size. Note: potency is the fitted concentration of half-maximal effect. Summed up: as §5
Experiment [12] in a line: A CellTox Green Cytotoxicity Assay to monitor cytotoxicity in HEK293 cells - 8 hour (AID 1224884). Note: nearly all actives have a fitted effect of over 35% in size. Summed up:
as §3

Experiment [13] can be described thus: qHTS RealTime-Glo MT Cell Viability Assay in HepG2 cells - 16 hour (AID 1224885). Note: nearly all actives have a fitted effect of over 50% in size. Note: potency is the fitted concentration of half-maximal effect. Summed up: as §4
Experiment [14] in a line: qHTS RealTime-Glo MT Cell Viability Assay in HEK293 cells - 24 hour (AID 1224886). For activity change, negative = cytotoxicity: top concentration of the series differs between compounds. Note: nearly all actives have a fitted effect of over 50% in size. Note: potency is the fitted concentration of half-maximal effect. The procedure, abridged:
as §1

Experiment [15] in a line: qHTS RealTime-Glo MT Cell Viability Assay in HEK293 cells - 8 hour (AID 1224887). For activity change, negative = cytotoxicity: top concentration of the series differs between compounds. Note: nearly all actives have a fitted effect of over 50% in size. Note: potency is the fitted concentration of half-maximal effect. Summed up:
as §2

A short description of experiment [16]: A CellTox Green Cytotoxicity Assay to monitor cytotoxicity in HEK293 cells - 16 hour (AID 1224888). Note: nearly all actives have a fitted effect of over 35% in size. Note: potency is the fitted concentration of half-maximal effect. Summed up:
as §3

Experiment [17] can be described thus: qHTS RealTime-Glo MT Cell Viability Assay in HepG2 cells - 0 hour (AID 1224889). Note: nearly all actives have a fitted effect of over 50% in size. Summed up: as §4
Experiment [18] can be described thus: A CellTox Green Cytotoxicity Assay to monitor cytotoxicity in HepG2 cells - 8 hour (AID 1224890). Note: nearly all actives have a fitted effect of over 45% in size. Note: potency is the fitted concentration of half-maximal effect. Summed up: as §5
Experiment [19] in a line: qHTS assay to identify small molecule antagonists of the estrogen receptor alpha (ER-alpha) signaling pathway using the BG1 cell line in the presence of 0.1 nM 17-beta-estradiol - cell viability counter screen (AID 1259241). Note: nearly all actives have a fitted effect of over 40% in size. The procedure, abridged: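 Viability in VM7Luc4E2 cells after 22 hr compound exposure under 0.1 nM 17beta-estradiol stimulation, by CellTiter-Fluor.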

The nature of experiment [20]: A CellTox Green Cytotoxicity Assay to monitor cytotoxicity in HepG2 cells - 16 hour (AID 1224876). Note: nearly all actives have a fitted effect of over 45% in size. Note: potency is the fitted concentration of half-maximal effect. The procedure, abridged: as §5
% is set by controls: 0 for no effect and ±100 for the full control effect.

For the molecule `Clc1cccnc1`, the Potency result in experiment [1], in [2], in [4], in experiment [5], in [6] and in experiment [7] was “inactive” in each case. Besides, the Potency entry in experiment [8], in [9], in experiment [10], in experiment [11], in [12] and in [13] was “inactive” in each case. Besides, the Potency entry in experiment [14], in experiment [15], in [16], in experiment [17], in experiment [18] and in experiment [19] was “inactive” in each case. The max response in experiment [3] is 0.202%.

Regarding `CN1CN(C)CN(C)C1`, the Potency entry in experiment [1], in [2], in experiment [4], in experiment [5], in [6] and in [7] was “inactive” in each case. Also, the Potency entry in experiment [8], in [9], in experiment [10], in [11], in experiment [12] and in [13] was “inactive” throughout. Moreover, the Potency entry in experiment [15], in [16], in experiment [17], in experiment [18] and in experiment [19] was “inactive” each time. Besides, in experiment [3], the max response was -12.7%.

On to `CC1CNCC(C)O1` (centres undefined), for which the Potency entry in experiment [1], in experiment [2], in experiment [4], in experiment [5], in experiment [6] and in [7] was “inactive” each time. The Potency result in [8], in experiment [9], in [10], in experiment [11], in [12] and in experiment [13] was “inactive” throughout. Moreover, the Potency result in [14], in experiment [15], in experiment [16], in experiment [17] and in [19] was “inactive” in each case. Moreover, the max response in experiment [3] was 11.7%.

On to `Cc1cnccn1`, for which the Potency entry in experiment [1], in [2], in experiment [20], in experiment [5], in experiment [6] and in [7] was “inactive” in each case. Also, the Potency result in [8], in [9], in experiment [10], in experiment [11], in experiment [12] and in experiment [13] was “inactive” each time. The Potency entry in [14], in experiment [15], in [16], in [17], in experiment [18] and in experiment [19] was “inactive” each time. Also, the max response in experiment [3] is 8.17%.

For the molecule `COCC(=O)O[C@]1(CCN(C)CCCc2nc3ccccc3[nH]2)CCc2cc(F)ccc2[C@@H]1C(C)C`, the Potency in [1] was 5.35 µM (active); in experiment [2], 21.3 µM (active); in experiment [3], 6.74 µM (active); in experiment [20], 19 µM (active); in experiment [5], 13.4 µM (active); in experiment [6] it was 13.4 µM (active). Moreover, the Potency was 10.7 µM (active) in experiment [7]; 21.3 µM (active) in experiment [9]; 10.7 µM (active) in [11]; 19 µM (active) in experiment [13]; 6.01 µM (active) in experiment [14]; 6.74 µM (active) in experiment [15]. In addition, the Potency in experiment [16] and in [18] was 23.9 µM (active) each time. Further, the Potency result in [8], in experiment [12], in experiment [17] and in [19] was “inactive” in each case.

As to `OCCC(O)CO` (centres undefined), the Potency result in experiment [1], in experiment [2], in experiment [20], in experiment [5], in experiment [6] and in [7] was “inactive” in each case. In addition, the Potency entry in experiment [8], in [9], in experiment [10], in [11], in experiment [12] and in experiment [13] was “inactive” throughout. Further, the Potency result in [14], in experiment [15], in experiment [17], in [18] and in experiment [19] was “inactive” throughout. In addition, the max response in experiment [3] was 15.6%.

Take `CCCCCCCCCCCCCc1ccccc1`: the Potency result in experiment [1], in [2], in [4], in [5], in experiment [6] and in experiment [7] was “inactive” in each case. The Potency entry in [8], in [9], in [11], in [12], in [13] and in [14] was “inactive” each time. Moreover, the Potency result in [15], in [17], in [18] and in experiment [19] was “inactive” in each case. In experiment [3], the max response was -7.71%.

For `C[Si](C)O[Si](C)C`, the Potency entry in experiment [1], in experiment [2], in experiment [4], in [5], in experiment [6] and in experiment [7] was “inactive” each time. Besides, the Potency entry in experiment [8], in [9], in experiment [10], in experiment [11], in experiment [12] and in [13] was “inactive” each time. The Potency entry in experiment [14], in experiment [15], in [16], in experiment [17] and in [19] was “inactive” in each case. Also, the max response in experiment [3] was -8.35%.

For the molecule `Oc1c(Br)cc(Br)c2cccnc12`, the Potency result in experiment [1], in experiment [2], in experiment [20], in experiment [5], in experiment [6] and in experiment [7] was “inactive” in each case. Further, the Potency entry in [8], in experiment [9], in experiment [10], in [11], in [12] and in experiment [13] was “inactive” throughout. Further, the Potency entry in [14], in experiment [15], in [16], in experiment [17] and in experiment [19] was “inactive” each time. In experiment [3], the Potency was 19 µM (active).

Consider `N[C@@H](CSSC[C@H](N)C(=O)O)C(=O)O`, for which the activity change, negative = cytotoxicity in [1] is 13.2% [at 0.29 µM]; in experiment [8], 18.3% [at 0.29 µM]; in experiment [14], 9.89% [at 0.29 µM]; in experiment [15], 16.3% [at 0.29 µM]; in [17], 0.0589% [at 0.29 µM]; in experiment [19], 0.433% [at 0.349 µM]. Besides, the viability change, negative = cytotoxic in experiment [2] is 3.56% [at 0.29 µM]. Moreover, the max response in [3] is 2.95%. The activity change is 7.29% [at 0.29 µM, active compounds read high] in experiment [4] and 14.4% [at 0.29 µM, active compounds read high] in experiment [16]. The activity change, negative = cytotoxic in experiment [5] is -2.71% [at 0.29 µM]; in experiment [13], 0.777% [at 0.29 µM]. The cytotoxicity increase is 5.29% [at 0.29 µM] in experiment [7], 2.69% [at 0.29 µM] in [9] and 26.5% [at 0.29 µM] in experiment [12].

With `CC(C)(c1cc(Br)c(OCCO)c(Br)c1)c1cc(Br)c(OCCO)c(Br)c1`, the Potency in experiment [1] is 17 µM (active); in [3], 12 µM (active); in experiment [14], 12 µM (active). The Potency result in [2], in [4], in experiment [20], in [6], in experiment [8] and in experiment [9] was “inactive” throughout. In addition, the Potency entry in [10], in experiment [12], in experiment [16], in experiment [17], in [18] and in experiment [19] was “inactive” throughout.

With `CCc1c(C(=O)O)c(=O)cnn1-c1ccc(Cl)cc1`, the Potency result in [1], in experiment [2], in experiment [4], in experiment [5], in [6] and in [7] was “inactive” each time. For the same molecule, the Potency result in experiment [8], in experiment [9], in [10], in experiment [11], in [12] and in experiment [13] was “inactive” in each case. Further, the Potency result in experiment [14], in [15], in experiment [16], in experiment [17] and in experiment [19] was “inactive” in each case. In experiment [3], the max response was 18.5%.

For `CCC(=O)OCCc1ccccc1`, the Potency entry in experiment [1], in experiment [2], in experiment [20], in experiment [5], in [6] and in experiment [7] was “inactive” throughout. The Potency entry in [8], in experiment [9], in experiment [11], in [12], in experiment [13] and in experiment [14] was “inactive” throughout. In addition, the Potency result in experiment [15], in experiment [16], in experiment [17], in [18] and in experiment [19] was “inactive” throughout. Further, in experiment [3], the max response was 14%.
